# SMARCA2 activ: SMARCA2 (BRM) function activators, primary screen, cell-based, luminescence, high throughput. MG213 cells, MMTV-luciferase reporter, dexamethasone, overnight. activation, % at 9.1 µM. hit rate 1% among 370,000; in the data active means activation above about 7.8%
# DAX1 inh-1: DAX1 (NR0B1) inhibitors, primary screen, cell-based, HEK293, Gal4-DAX1, luciferase luminescence. hit rate 0.99% among 340,000. HEK293 Gal4-DAX1 luciferase reporter. inhibition, % at 6.75 µM. AID 504766, 2011;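 active means inhibition above the mean over all tested compounds plus 3 SD, cut at about 4.2% in these data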;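 further: inhibition shows as a rise in luminescence from relieved DAX1 repression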
# Target sequence (P51843 207-470 limits assumed): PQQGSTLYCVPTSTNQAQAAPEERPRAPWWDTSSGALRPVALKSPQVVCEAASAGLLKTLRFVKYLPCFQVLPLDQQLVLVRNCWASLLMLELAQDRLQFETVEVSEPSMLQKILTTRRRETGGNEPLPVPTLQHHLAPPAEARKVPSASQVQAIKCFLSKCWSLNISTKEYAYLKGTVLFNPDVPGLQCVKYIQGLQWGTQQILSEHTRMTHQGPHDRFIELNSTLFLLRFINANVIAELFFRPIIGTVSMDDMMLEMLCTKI
# DAX1 inh-2: DAX1 (NR0B1) inhibitors on StAR promoter, primary screen, cell-based, luminescence, SF-1 (NR5A1), full-length DAX-1 | AID 652010, 2013 | hit rate 1.1% among 370,000 | inhibition, % at 6.8 µM | HEK293T StAR-luciferase reporter, SF-1/DAX-1 repression relief;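 active means inhibition above the mean over all tested compounds plus 3 SD, cut at about 3.6% in these data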;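 further: higher inhibition means more luminescence from relief of DAX-1 repression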
# ssDAF-12 act: S. stercoralis DAF-12 nuclear receptor activators, primary screen, cell-based, luminescence, HEK293, GRIP1 co-expression, lit1-tk-luc. activation, % at 6.8 µM. hit rate 1% among 370,000. AID 652126, 2013. HEK293 ssDAF-12/GRIP1 lit1-tk-luc reporter; % of 3 µM dafachronic acid response. Nuclear hormone receptor DAF-12 (Strongyloides stercoralis);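 active means activation above the mean over all tested compounds plus 3 SD, cut at about 0.9% in these data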
# hgDAF-12 ag: H. glycines DAF-12 receptor agonists, primary screen, cell-based, luminescence, HEK293, GAL4 fusion, UAS-luciferase; Nuclear hormone receptor DAF-12 (Heterodera glycines), GAL4 fusion; HEK293 GAL4-hgDAF12 UAS-luciferase reporter, agonist luminescence; normalized to butyrate control; activation, % at 6.8 µM; hit rate 1.8% among 370,000;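 active means activation above a cutoff set at the mean of all screened compounds plus 3 SD, cut at about 10% in these data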
# hcDAF-12 act: H. contortus DAF-12 nuclear receptor activators, primary screen, cell-based, luminescence, HEK293, lit1-tk-luc reporter | HEK293 hcDAF-12 lit1-tk-luc reporter; 0% DMSO, 100% Δ7-dafachronic acid | activation, % at 6.8 µM | hit rate 1.4% among 370,000;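 active means activation above the mean of all tested compounds plus 3 SD, cut at about 5.5% in these data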
# Numbers stand for hits; n = inactive; x = not tested or not shown. Compounds with a hit are over-represented: about 4.8% of the library has one in this group of screens.
SMILES,SMARCA2 activ,DAX1 inh-1,DAX1 inh-2,ssDAF-12 act,hgDAF-12 ag,hcDAF-12 act
COc1ccc(CN(C(=O)c2cccs2)c2ccccc2)cc1,n,n,n,n,n,n
CCc1cc(=S)n2c([nH]c3ccccc32)c1C#N,x,n,x,x,x,x
Cc1ccccc1NC(=O)COc1ccc(Br)cc1CNCCCO,n,5.2,n,n,n,n
COc1ccc(NC(=O)N2CCCc3ccccc32)cc1,n,n,n,n,n,n
O=C(c1ccco1)[C@@H]1[C@@H]2C(=O)N(c3ccc(Br)cc3)C(=O)[C@@H]2C2c3ccccc3C=CN21 (stereo partly drawn),n,n,n,1.2,n,n
CNS(=O)(=O)c1cccc(C(=O)OCC(=O)Nc2ccc(-c3nc4ccc(C)cc4s3)cc2)c1,x,n,x,x,x,x
COc1cc(/C=C2\SC(=Nc3ccccc3OC)NC2=O)ccc1O,n,n,n,n,n,n
CCN=C1NN=C(c2ccc(C)cc2)CS1,n,n,n,n,n,n
Cc1ccc2nc3n(c(=O)c2c1)-c1cc2ccccc2cc1C(=O)NC3Cc1ccccc1 (stereo not drawn),n,n,3.9,n,n,n
CC[C@@]1(O)C(=O)OCc2c1cc1n(c2=O)Cc2cc3c(N)cccc3nc2-1,n,n,n,n,n,n
CCOC(=O)c1ccc(-n2c(C)nc3ccc(Br)cc3c2=O)cc1,n,n,n,2.7,n,n
CN(C)S(=O)(=O)c1cccc(NC(=O)c2c[nH]c3ccccc23)c1,n,n,n,1.3,n,n
Cc1ccc(C(=O)Nc2ccc(N3CCN(C)CC3)cc2)cc1,n,n,n,1.3,n,n
COC(=O)C[C@@H]1CC[C@@H]2[C@H](COc3ccc(NC(=O)c4ccc(F)c(F)c4)cc3C(=O)N2C)O1,n,x,n,n,n,n
Cc1ccsc1C(=O)OCc1nc2ccsc2c(=O)[nH]1,n,n,n,n,n,n
O=C(CCc1ccccc1)NC(=S)Nc1cccc(Br)c1,n,n,n,n,n,n
O=C(N/N=C\c1ccccc1)c1ccccc1-n1cccc1,n,n,n,1.2,n,n
COc1ccc(NC(=S)N/N=C/c2ccc(F)cc2)cc1OC,n,n,n,n,11.2,n
COc1ccc(OC)c(N)c1,n,5.1,n,n,n,n
O=C(NCCc1ccccc1)C1CCN(C(=O)c2ccc(F)cc2)CC1,n,n,n,n,n,n
Cc1ccccc1-c1nnc(-c2ccccc2C)o1,n,n,n,n,11,n
COC(=O)[C@]12C[C@H](CC(=O)NCC34CC5CC(CC(C5)C3)C4)C(=O)N(CCC3=CCCCC3)C1=C[C@H](COCc1ccccc1)O[C@@H]2C,n,x,n,n,n,n
Cc1cccc(CCNC(=O)CSc2nc3c([nH]2)c(=O)n(C)c(=O)n3C)c1,n,x,n,n,n,n
CC(C)C(=O)Nc1ccc(Nc2ccccc2)cc1,n,n,n,n,n,n
Nc1ccc(Oc2ccc3nc(-c4ccccc4)c(-c4ccccc4)nc3c2)cc1,n,n,n,n,n,n
SMILES,SMARCA2 activ,DAX1 inh-1,DAX1 inh-2,ssDAF-12 act,hgDAF-12 ag,hcDAF-12 act
O=C(CN1C(=O)c2cccc3cccc1c23)Nc1ccc2c(c1)OCO2,n,4.4,n,n,n,n
NC(=O)c1c(N)[nH]c(C(=O)c2ccccc2)c1-c1ccccc1C(F)(F)F,x,x,x,n,n,n
Cc1ccccc1-n1c(C)nnc1SCc1nc2ccccc2s1,n,n,n,n,n,n
CCOC(=O)C1(Cc2cccc(Cl)c2)CCCN(C(=O)c2cc(C)[nH]n2)C1 (stereo not drawn),n,n,n,n,n,n
COc1ccc(-c2cc3ccccc3oc2=O)cc1,n,n,n,n,12.7,n
Cc1cccnc1NC(=S)Nc1ccc(Br)cc1Cl,n,6.7,n,n,12,n
Cc1nc(Nc2ccccc2)sc1C,n,7.2,n,n,n,n
C=CCN1[C@H](C)[C@H](c2ccccc2)Oc2cc(Br)ccc2S1(=O)=O,n,x,n,n,n,n
COc1ccc2c(c1)c(-c1csc(N)n1)c(C)n2C,n,n,n,n,n,n
CCOc1ccc(NC(=O)c2ccc(OC)cc2)cc1,n,n,n,n,12.9,n
O=C(CN(Cc1ccc(F)cc1)C(=O)CCC(=O)Nc1nccs1)NCc1ccc(F)cc1,n,4.6,n,n,n,n
CC(=O)N1CCc2c1cccc2S(=O)(=O)NC(CC(C)C)C(=O)Nc1ccccc1C (stereo not drawn),n,x,n,n,n,n
COc1ccc(OCc2cc(C(=O)NCc3nc(C)cs3)no2)c(Cl)c1,n,n,n,n,n,n
O=C(Cc1cccc2ccccc12)Nc1ccc(Br)cc1C(=O)O,n,5.6,n,n,n,n
COc1ccc(-n2c(C)cc(=O)c3c2CC(C)(C)CC3=O)cc1,7.9,n,n,n,n,n
Cc1ccc(C2=NN(C(=O)CCCC(=O)O)C(c3ccco3)C2)cc1 (stereo not drawn),n,n,n,1.1,n,n
Clc1ccc(-c2nnc(NC3=NCCCCC3)o2)cc1,n,n,n,n,n,6.1
O=C(NCC(c1ccccc1)c1ccccc1)[C@H](Cc1ccccc1)NC1(C(=O)NC2CCCCC2)CCCC1,x,x,x,n,n,n
CCOc1ccc(Nc2ccc(C(=O)O)cc2[N+](=O)[O-])cc1,n,n,n,n,n,n
O=C(O)CCSc1nc(C(F)(F)F)cc(=O)n1-c1ccccc1,n,5.7,n,n,n,n
COc1ccc(CCNC(=O)c2ccccc2OCc2c(C)noc2C)cc1,n,n,3.7,n,n,n
Cc1ccc2cc(COC(=O)c3cccc([N+](=O)[O-])c3)c(=O)[nH]c2c1,n,4.5,n,n,n,n
COc1ccc(CC2CCN(c3ncnc4sccc34)CC2)cc1,x,x,x,n,n,n
CN(C)c1ccc(C(C(=O)NCc2ccccc2)N(Cc2cccnc2)C(=O)c2snc(C(N)=O)c2N)cc1 (stereo not drawn),n,n,n,n,n,n
COc1cc2oc(-c3ccc(O)cc3)cc(=O)c2c(O)c1OC,n,n,n,n,n,n
CN(C)S(=O)(=O)c1cccc(NC(=O)c2cncc(Br)c2)c1,n,n,n,n,n,n

# From PubChem
